Source: PubChem BioAssay (EPA / NIEHS)
Records with an inconclusive call do not appear. Active and inactive are the calls of the source. Rule for the calls, unless noted: active = hit-call score of the fitted dose curve at least 0.9, where 1 is the maximum; inconclusive = response in the unintended direction; inactive = score below 0.9.

How the values were obtained:
[1] = ATG_TAL_CIS: Attagene CIS-FACTORIAL HepG2 Assay for human TAL Basal Promoter (AID 2282966; active = hit-call score of the fitted dose curve at least 0.9, where 1 is the maximum; inactive = score below 0.9;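 note: background control endpoint measuring basal TAL promoter reporter mRNA not a specific factor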); details: HepG2 Attagene cis-factorial TAL promoter reporter; actives raise or lower the signal
Summary of the method: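 Background-control endpoint: basal TAL promoter reporter transcripts in transiently transfected HepG2, measured 24 h after dosing. Read-out by RT-PCR with fluorescent primer extension and capillary electrophoresis; gain or loss of signal fitted relative to DMSO.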

[2] = ATG_TGFb_CIS: Attagene CIS-FACTORIAL HepG2 Assay for human Transforming Growth Factor (TGF) (AID 2282967; active = hit-call score of the fitted dose curve at least 0.9, where 1 is the maximum; inactive = score below 0.9); details: HepG2 Attagene CIS TGFb reporter, mRNA transcription; actives raise or lower the signal
Summary of the method: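 Cells were dosed for 24 hours, after which total RNA was reverse-transcribed and reporter sequences amplified, labeled and sized by capillary electrophoresis. Activity was fitted in both directions against DMSO.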

[3] = ATG_VDRE_CIS: Attagene CIS-FACTORIAL HepG2 Assay for human Vitamin D Receptor Element (VDRE) (AID 2282968; active = hit-call score of the fitted dose curve at least 0.9, where 1 is the maximum; inactive = score below 0.9); details: HepG2 VDRE cis-reporter transcription, actives raise or lower the signal
Summary of the method: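 Transient MRTU transfection of HepG2, 24 h compound exposure. Readout: reporter transcripts via RT-PCR and capillary electrophoresis, fluorescence. Bidirectional fit vs DMSO.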

[4] = molecular target: Nuclear receptor subfamily 1 group I member 3 (Homo sapiens) (UniProt Q14994); experiment: ATG_CAR_TRANS: Attagene TRANS-FACTORIAL HepG2 Assay for human Constitutive Androstane Receptor (CAR) (AID 2282969); details: HepG2 Attagene TRANS-FACTORIAL CAR reporter;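 note: activators raise reporter mRNA above DMSO so AC50 marks induction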
Summary of the method: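 Transiently transfected HepG2, multiplex TRANS reporters (CAR-Gal4 chimera driving GAL4-UAS reporter). 24 h dosing. Readout: reporter transcript by RT-PCR + capillary electrophoresis, fluorescence intensity; positive direction vs DMSO.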

[5] = molecular target: Estrogen receptor (Homo sapiens) (UniProt P03372); experiment: ATG_ERa_TRANS: Attagene TRANS-FACTORIAL HepG2 Assay for human Estrogen Receptor alpha (ERa) (AID 2282970); details: HepG2 Attagene TRANS ERa GAL4 reporter, mRNA
Summary of the method: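 Reporter transcripts were measured 24 h after dosing by RT-PCR with fluorescent primer extension and capillary electrophoresis. The system is transiently transfected HepG2 expressing exogenous NR-Gal4 chimeras driving GAL4-UAS reporters; DMSO is the baseline.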

[6] = molecular target: X-box-binding protein 1 (Homo sapiens) (UniProt P17861); experiment: ATG_Xbp1_CIS: Attagene CIS-FACTORIAL HepG2 Assay for human X-box Binding Protein 1 (XBP1) (AID 2282972; active = hit-call score of the fitted dose curve at least 0.9, where 1 is the maximum; inactive = score below 0.9); details: HepG2 XBP1 cis-element reporter, Attagene multiplex; actives raise or lower the signal
Summary of the method: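 Human hepatoma HepG2, cis-element reporter system, 24 h treatment; mRNA quantified by RT-PCR/CE fluorescence; fit relative to DMSO.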

[7] = molecular target: Estrogen-related receptor gamma (Homo sapiens) (UniProt P62508); experiment: ATG_ERRg_TRANS: Attagene TRANS-FACTORIAL HepG2 Assay for human Estrogen-Related Receptor gamma (ERRg) (AID 2282977); details: HepG2 Attagene TRANS reporter, ERRg transactivation;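 note: hits increase reporter signal over DMSO so potencies reflect activators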
Summary of the method: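 Exogenous NR-Gal4 chimera activity was assessed in HepG2 cells bearing transfected GAL4-UAS reporters. After 24 h dosing, total RNA underwent RT-PCR, fluorescent primer extension and HpaI digestion before capillary electrophoresis, with gain of signal scored against DMSO.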

[8] = molecular target: Oxysterols receptor LXR-alpha (Homo sapiens) (UniProt Q13133); experiment: ATG_LXRa_TRANS: Attagene TRANS-FACTORIAL HepG2 Assay for human Liver X Receptor alpha (LXRa) (AID 2282980); details: HepG2 Attagene TRANS reporter, LXRa transactivation
Summary of the method: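 Chemical-induced reporter mRNA measured by RT-PCR with fluorescent labelling and capillary electrophoresis after 24 h dosing of transiently transfected HepG2 cells expressing exogenous NR-Gal4 chimeras; increases scored against DMSO baseline.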

[9] = molecular target: Hepatocyte nuclear factor 4-alpha (Homo sapiens) (UniProt P41235); experiment: ATG_HNF4a_TRANS: Attagene TRANS-FACTORIAL HepG2 Assay for human Hepatocyte Nuclear Factor 4 alpha (HNF4a) (AID 2282982); details: HepG2 HNF4a transactivation reporter, mRNA readout
Summary of the method: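 Transient MRTU transfection of HepG2, 24 h dosing. Readout: reporter mRNA via RT-PCR + capillary electrophoresis, fluorescence; activity fit upward relative to DMSO control.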

[10] = ATG_M_06_TRANS: Attagene TRANS-FACTORIAL HepG2 Assay for M06 Transcription Factor (Internal Marker) (AID 2282983); details: HepG2 Attagene TRANS M06 internal marker reporter
Summary of the method: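 Background-control reporter readout: after 24 h chemical exposure of transiently transfected HepG2 (GAL4-UAS reporter units), mRNA quantified by RT-PCR with fluorescent labeling and capillary electrophoresis. Gain-of-signal fitting against DMSO baseline.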

[11] = ATG_M_32_TRANS: Attagene TRANS-FACTORIAL HepG2 Assay for M32 Transcription Factor (Internal Marker) (AID 2282984); details: HepG2 Attagene TRANS M32 internal marker reporter
Summary of the method: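 Read-out: fluorescent reporter cDNA fragments resolved by capillary electrophoresis after RT-PCR of total RNA. Transfected HepG2 cells were exposed to chemical for 24 h. Activity scored in the positive direction relative to DMSO.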

[12] = molecular target: Transcriptional activator Myb (Homo sapiens) (UniProt P10242); experiment: ATG_Myb_CIS: Attagene CIS-FACTORIAL HepG2 Assay for human Myeloblastosis (Myb) Proto-Oncogene Transcription Factor (AID 2282986; active = hit-call score of the fitted dose curve at least 0.9, where 1 is the maximum; inactive = score below 0.9); details: HepG2 Attagene CIS-FACTORIAL Myb reporter transcription; actives raise or lower the signal
Summary of the method: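 In this HepG2 transient-transfection format, cis-regulated reporter mRNA is quantified 24 h post-dosing by RT-PCR with capillary electrophoresis, fitted bidirectionally to DMSO baseline.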

[13] = molecular target: Nuclear respiratory factor 1 (Homo sapiens) (UniProt Q16656); experiment: ATG_NRF1_CIS: Attagene CIS-FACTORIAL HepG2 Assay for human Nuclear Respiratory Factor 1 (NRF1) Orphan Gene (AID 2282987; active = hit-call score of the fitted dose curve at least 0.9, where 1 is the maximum; inactive = score below 0.9); details: HepG2 NRF1 cis-element reporter, Attagene multiplex; actives raise or lower the signal
Summary of the method: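 Using DMSO as baseline, gain- or loss-of-signal was fitted for reporter mRNA levels in HepG2 cells transiently transfected with cis-regulated reporter units. Samples were taken 24 h after dosing and read by RT-PCR with capillary electrophoresis.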

[14] = molecular target: Steroid hormone receptor ERR1 (Homo sapiens) (UniProt P11474); experiment: ATG_ERRa_TRANS: Attagene TRANS-FACTORIAL HepG2 Assay for human Estrogen-Related Receptor alpha (ERRa) (AID 2282971); details: HepG2 Attagene TRANS reporter, ERRa transactivation
Summary of the method: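 Reporter transcripts from ERRa-Gal4 chimera activity measured in transiently transfected human HepG2 cells 24 hours after dosing, using RT-PCR with 6-FAM primer extension, HpaI digestion and capillary electrophoresis; DMSO is baseline.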

[15] = ATG_M_19_TRANS: Attagene TRANS-FACTORIAL HepG2 Assay for M19 Transcription Factor (Internal Marker) (AID 2282974); details: HepG2 Attagene TRANS-FACTORIAL M19 internal marker reporter
Summary of the method: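 Using RT-PCR and capillary electrophoresis, reporter mRNA from transiently transfected human HepG2 cells was quantified following 24 h exposure; activity was fitted in the positive direction against DMSO.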

[16] = molecular target: Nuclear receptor subfamily 4 group A member 2 (Homo sapiens) (UniProt P43354); experiment: ATG_NURR1_TRANS: Attagene TRANS-FACTORIAL HepG2 Assay for human Nuclear Receptor Related Protein 1 (NURR1) (AID 2282985); details: HepG2 Attagene TRANS reporter, mRNA readout
Summary of the method: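 Read-out: reporter mRNA induction by RT-PCR plus capillary electrophoresis with fluorescence detection, after 24 h dosing of transfected HepG2 cells. Exogenous NR-Gal4 chimera activity drives GAL4-UAS reporter; activity fitted upward versus DMSO.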

[17] = molecular target: Oxysterols receptor LXR-beta (Homo sapiens) (UniProt P55055); experiment: ATG_LXRb_TRANS: Attagene TRANS-FACTORIAL HepG2 Assay for human Liver X Receptor beta (LXRb) (AID 2282981); details: HepG2 Attagene TRANS GAL4-LXRb reporter, mRNA
Summary of the method: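 Readout: fluorescent reporter mRNA fragments resolved by capillary electrophoresis after RT-PCR. System: transiently transfected human HepG2, exogenous LXRb-Gal4 chimera driving GAL4-UAS reporter, 24 h dosing. Activity fitted upward against DMSO baseline.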

[18] = ATG_GAL4_TRANS: Attagene TRANS-FACTORIAL HepG2 Assay for GAL4 (Internal Marker) (AID 2282976); details: HepG2 Attagene TRANS GAL4 internal marker reporter
Summary of the method: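 In transfected human HepG2 liver cells dosed 24 h, GAL4 reporter mRNA serves as a baseline marker. Detection by RT-PCR with fluorescent capillary electrophoresis, activity fitted upward relative to DMSO.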

[19] = molecular target: Glucocorticoid receptor (Homo sapiens) (UniProt P04150); experiment: ATG_GR_TRANS: Attagene TRANS-FACTORIAL HepG2 Assay for human Glucocorticoid Receptor (GR) (AID 2282978); details: HepG2 Attagene TRANS GR reporter, mRNA transcription;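 note: activators score as hits since higher reporter transcript over DMSO is fitted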
Summary of the method: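 Exogenous NR-GAL4 fusion activity was assessed through induced GAL4-UAS reporter transcripts in transfected human HepG2 cells, quantified after 24 h by RT-PCR and fluorescent capillary electrophoresis with DMSO as baseline.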

[20] = molecular target: Bile acid receptor (Homo sapiens) (UniProt Q96RI1); experiment: ATG_FXR_TRANS: Attagene TRANS-FACTORIAL HepG2 Assay for Farnesoid X Receptor (FXR) (AID 2282979); details: HepG2 Attagene TRANS FXR-GAL4 reporter transcription;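 note: hits raise reporter mRNA above DMSO so AC50 marks FXR activation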
Summary of the method: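 Reporter transcripts from transfected HepG2 cells were measured 24 h after dosing, using RT-PCR with capillary electrophoresis of 6-FAM-labelled fragments. The read-out reflects activity of exogenous FXR-Gal4 chimera on GAL4-UAS units, with induction relative to DMSO.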

Measured: AC50

Sequence of X-box-binding protein 1 (Homo sapiens) (P17861 whole entry, looked up): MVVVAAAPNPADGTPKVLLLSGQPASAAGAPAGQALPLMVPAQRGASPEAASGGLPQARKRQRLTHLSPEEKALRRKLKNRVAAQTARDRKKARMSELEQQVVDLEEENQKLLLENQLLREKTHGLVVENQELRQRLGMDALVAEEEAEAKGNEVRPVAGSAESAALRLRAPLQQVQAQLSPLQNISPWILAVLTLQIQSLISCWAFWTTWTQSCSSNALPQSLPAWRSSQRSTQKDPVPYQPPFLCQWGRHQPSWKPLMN
Sequence of Oxysterols receptor LXR-alpha (Homo sapiens) (Q13133 whole entry, looked up, the tested form may be a part): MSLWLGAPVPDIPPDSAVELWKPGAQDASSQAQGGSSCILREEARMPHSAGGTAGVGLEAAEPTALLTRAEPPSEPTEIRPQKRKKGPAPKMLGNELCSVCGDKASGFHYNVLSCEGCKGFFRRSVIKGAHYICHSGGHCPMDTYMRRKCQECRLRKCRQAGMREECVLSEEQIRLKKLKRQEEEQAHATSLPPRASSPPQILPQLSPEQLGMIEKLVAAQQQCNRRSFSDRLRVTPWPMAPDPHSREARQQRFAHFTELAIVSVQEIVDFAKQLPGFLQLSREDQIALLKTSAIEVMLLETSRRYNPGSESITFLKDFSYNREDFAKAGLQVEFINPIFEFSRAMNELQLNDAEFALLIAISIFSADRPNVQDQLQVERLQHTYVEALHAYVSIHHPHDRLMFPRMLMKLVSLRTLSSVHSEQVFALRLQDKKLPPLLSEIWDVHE
Sequence of Oxysterols receptor LXR-beta (Homo sapiens) (P55055 whole entry, looked up, the tested form may be a part): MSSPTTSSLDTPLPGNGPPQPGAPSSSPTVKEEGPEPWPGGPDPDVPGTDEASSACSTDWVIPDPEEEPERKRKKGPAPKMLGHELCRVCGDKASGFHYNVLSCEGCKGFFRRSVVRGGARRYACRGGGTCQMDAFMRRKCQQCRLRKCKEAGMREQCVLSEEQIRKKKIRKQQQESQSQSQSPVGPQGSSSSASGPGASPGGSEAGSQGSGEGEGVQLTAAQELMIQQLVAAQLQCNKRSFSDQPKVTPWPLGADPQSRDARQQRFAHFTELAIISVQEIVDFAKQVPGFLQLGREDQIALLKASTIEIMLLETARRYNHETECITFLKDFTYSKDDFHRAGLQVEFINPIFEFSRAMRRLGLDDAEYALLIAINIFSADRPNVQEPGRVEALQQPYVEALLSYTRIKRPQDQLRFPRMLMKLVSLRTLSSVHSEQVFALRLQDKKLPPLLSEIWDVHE
Sequence of Estrogen-related receptor gamma (Homo sapiens) (P62508 whole entry, looked up, the tested form may be a part): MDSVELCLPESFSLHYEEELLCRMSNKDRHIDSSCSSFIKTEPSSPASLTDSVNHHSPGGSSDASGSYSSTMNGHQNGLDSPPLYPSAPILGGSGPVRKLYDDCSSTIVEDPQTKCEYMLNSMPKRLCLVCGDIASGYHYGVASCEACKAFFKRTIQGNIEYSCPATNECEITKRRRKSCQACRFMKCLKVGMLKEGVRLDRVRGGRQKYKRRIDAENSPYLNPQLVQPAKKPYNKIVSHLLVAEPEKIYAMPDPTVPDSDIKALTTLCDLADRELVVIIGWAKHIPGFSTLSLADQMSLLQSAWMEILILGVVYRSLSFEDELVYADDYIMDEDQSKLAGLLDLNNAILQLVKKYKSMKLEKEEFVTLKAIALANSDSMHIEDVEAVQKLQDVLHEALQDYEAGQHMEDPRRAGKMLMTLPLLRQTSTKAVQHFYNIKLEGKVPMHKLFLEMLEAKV
Sequence of Bile acid receptor (Homo sapiens) (Q96RI1 whole entry, looked up, the tested form may be a part): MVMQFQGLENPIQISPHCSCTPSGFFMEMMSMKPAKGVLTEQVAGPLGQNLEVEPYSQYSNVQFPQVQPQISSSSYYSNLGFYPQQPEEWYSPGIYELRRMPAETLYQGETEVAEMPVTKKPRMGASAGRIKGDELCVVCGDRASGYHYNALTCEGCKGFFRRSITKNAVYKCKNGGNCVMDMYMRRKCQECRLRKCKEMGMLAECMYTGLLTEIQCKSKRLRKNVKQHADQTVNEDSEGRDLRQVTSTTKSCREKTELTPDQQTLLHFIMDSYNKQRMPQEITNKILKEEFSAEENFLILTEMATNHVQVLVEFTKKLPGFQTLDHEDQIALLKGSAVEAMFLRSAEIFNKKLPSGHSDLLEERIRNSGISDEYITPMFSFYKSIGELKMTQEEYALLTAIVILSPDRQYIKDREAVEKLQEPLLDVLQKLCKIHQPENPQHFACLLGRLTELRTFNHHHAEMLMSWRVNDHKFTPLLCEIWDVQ
Sequence of Glucocorticoid receptor (Homo sapiens) (P04150 whole entry, looked up, the tested form may be a part): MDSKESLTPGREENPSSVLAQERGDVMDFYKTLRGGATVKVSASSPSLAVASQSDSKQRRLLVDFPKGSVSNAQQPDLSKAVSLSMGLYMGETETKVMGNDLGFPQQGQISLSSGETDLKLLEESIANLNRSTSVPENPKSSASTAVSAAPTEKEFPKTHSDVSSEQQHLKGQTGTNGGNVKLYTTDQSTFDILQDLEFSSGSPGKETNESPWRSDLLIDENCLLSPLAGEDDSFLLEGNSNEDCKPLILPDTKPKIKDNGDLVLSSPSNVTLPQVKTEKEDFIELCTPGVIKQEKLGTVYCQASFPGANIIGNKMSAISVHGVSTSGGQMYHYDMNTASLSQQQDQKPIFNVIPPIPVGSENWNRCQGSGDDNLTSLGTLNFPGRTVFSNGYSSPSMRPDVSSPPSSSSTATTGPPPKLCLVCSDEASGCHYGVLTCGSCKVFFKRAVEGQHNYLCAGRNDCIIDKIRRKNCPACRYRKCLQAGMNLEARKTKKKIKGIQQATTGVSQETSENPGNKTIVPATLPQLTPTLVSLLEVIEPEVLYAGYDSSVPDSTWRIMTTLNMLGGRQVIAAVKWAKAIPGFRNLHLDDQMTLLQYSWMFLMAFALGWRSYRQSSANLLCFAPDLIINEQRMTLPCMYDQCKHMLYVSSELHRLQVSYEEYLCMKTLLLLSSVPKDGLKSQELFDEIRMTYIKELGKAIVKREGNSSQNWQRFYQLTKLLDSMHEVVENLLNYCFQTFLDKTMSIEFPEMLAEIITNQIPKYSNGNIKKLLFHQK
Sequence of Nuclear respiratory factor 1 (Homo sapiens) (Q16656 whole entry, looked up): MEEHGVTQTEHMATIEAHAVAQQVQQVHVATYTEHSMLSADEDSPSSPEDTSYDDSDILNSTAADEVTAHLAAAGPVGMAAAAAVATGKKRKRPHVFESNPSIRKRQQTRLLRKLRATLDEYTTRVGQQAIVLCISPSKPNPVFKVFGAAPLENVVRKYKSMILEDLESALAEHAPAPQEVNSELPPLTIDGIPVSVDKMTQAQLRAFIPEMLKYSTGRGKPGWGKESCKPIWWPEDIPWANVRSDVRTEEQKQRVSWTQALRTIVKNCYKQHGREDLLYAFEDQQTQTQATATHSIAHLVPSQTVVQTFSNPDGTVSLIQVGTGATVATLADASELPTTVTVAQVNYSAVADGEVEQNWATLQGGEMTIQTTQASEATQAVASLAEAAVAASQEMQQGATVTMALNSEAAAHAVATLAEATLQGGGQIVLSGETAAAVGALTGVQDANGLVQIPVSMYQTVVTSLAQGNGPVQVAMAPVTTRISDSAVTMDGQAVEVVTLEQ
Sequence of Steroid hormone receptor ERR1 (Homo sapiens) (P11474 whole entry, looked up, the tested form may be a part): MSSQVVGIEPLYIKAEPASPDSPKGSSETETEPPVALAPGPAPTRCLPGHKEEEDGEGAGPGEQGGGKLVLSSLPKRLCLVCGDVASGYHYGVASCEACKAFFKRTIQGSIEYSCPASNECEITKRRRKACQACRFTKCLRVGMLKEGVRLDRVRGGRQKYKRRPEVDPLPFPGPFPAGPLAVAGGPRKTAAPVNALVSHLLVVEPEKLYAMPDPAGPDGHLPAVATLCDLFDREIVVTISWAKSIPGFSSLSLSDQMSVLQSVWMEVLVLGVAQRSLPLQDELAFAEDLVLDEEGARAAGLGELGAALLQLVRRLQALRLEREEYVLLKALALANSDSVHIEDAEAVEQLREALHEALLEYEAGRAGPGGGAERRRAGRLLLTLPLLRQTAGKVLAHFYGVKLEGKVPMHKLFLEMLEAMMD
Sequence of Transcriptional activator Myb (Homo sapiens) (P10242 whole entry, looked up): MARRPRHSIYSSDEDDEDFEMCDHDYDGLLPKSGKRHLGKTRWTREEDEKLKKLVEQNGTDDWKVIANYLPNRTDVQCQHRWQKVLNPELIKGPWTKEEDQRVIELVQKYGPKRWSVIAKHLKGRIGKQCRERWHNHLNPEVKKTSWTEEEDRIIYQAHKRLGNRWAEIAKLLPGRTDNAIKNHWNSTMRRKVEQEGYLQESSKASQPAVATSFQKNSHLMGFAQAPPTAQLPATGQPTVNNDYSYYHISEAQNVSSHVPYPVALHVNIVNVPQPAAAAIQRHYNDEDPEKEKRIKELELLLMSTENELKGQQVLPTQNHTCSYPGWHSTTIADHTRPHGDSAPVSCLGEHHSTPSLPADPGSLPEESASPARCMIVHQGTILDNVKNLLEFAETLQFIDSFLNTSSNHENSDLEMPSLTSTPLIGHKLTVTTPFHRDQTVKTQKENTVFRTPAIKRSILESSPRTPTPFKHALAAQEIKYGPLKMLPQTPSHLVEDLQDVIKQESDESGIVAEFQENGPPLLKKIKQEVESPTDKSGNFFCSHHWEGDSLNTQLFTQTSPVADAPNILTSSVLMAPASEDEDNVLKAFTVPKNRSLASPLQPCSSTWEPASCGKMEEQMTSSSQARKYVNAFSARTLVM
Sequence of Nuclear receptor subfamily 1 group I member 3 (Homo sapiens) (Q14994 whole entry, looked up, the tested form may be a part): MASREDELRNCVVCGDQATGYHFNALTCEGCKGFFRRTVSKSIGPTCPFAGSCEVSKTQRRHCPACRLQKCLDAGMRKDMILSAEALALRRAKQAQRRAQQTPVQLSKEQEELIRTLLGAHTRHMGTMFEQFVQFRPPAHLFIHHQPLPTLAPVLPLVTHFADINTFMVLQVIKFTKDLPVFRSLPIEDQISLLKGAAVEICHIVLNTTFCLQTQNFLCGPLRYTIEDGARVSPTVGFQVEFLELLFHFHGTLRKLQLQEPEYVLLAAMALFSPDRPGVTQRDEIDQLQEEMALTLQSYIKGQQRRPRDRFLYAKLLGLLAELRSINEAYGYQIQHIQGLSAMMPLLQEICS

CCN(CCN)c1cccc(C)c1
active: [3] 72.4 µM
not listed: [14] | [15] | [16] | [17] | [18] | [19] | [20]
inactive: all other assays above

CCC(C)c1cc([N+](=O)[O-])cc([N+](=O)[O-])c1OC(=O)OC(C)C (centres undefined)
active: [2] 100 µM | [3] 0.705 µM | [6] 24.3 µM | [16] 27.1 µM | [12] 156 µM | [13] 143 µM
inactive: [1] | [4] | [14] | [15] | [7] | [8] | [9] | [11]

C=CC(=O)OCCC#N
inactive: [1] | [2] | [4] | [14] | [7] | [17] | [9] | [10] | [16] | [12]
active: [3] 48.8 µM | [6] 36.4 µM

Cc1c(C2(c3cc(Br)c(O)c(Br)c3C)OS(=O)(=O)c3ccccc32)cc(Br)c(O)c1Br
active: [3] 22.7 µM
not listed: [5] | [10] | [14] | [17] | [20]
inactive: all other assays above

CCCC(=O)c1ccccc1
not listed: [5] | [9] | [16] | [20]
inactive: all other assays above

CCCCCCCCc1ccc(S(=O)(=O)O)cc1
active: [12] 166 µM | [13] 146 µM
not listed: [5] | [7] | [8] | [9] | [10] | [14] | [17]
inactive: all other assays above

C1=CC2C3C=CC(C3)C2C1 (centres undefined)
not listed: [5] | [6] | [7] | [8] | [9] | [11]
inactive: all other assays above

CCC(=O)O[C@@H]1C[C@H]2CC[C@]1(C)C2(C)C
not listed: [5] | [7] | [8] | [9] | [10] | [14] | [16] | [20]
inactive: all other assays above

NCC1CCCC(CN)C1 (centres undefined)
not listed: [5] | [7] | [8] | [11] | [15]
inactive: all other assays above
